# Measurements published in ChEMBL document CHEMBL4513216, “Probing the Open Global Health Chemical Diversity Library for Multistage-Active Starting Points for Next-Generation Antimalarials” (ACS Infect Dis, 2020).
# The whole screen tested about 69,000 compounds, of which about 8,600 (12%) showed an effect of 50% or more. Many of the other results were omitted from the sample, so strong results are more common in it than they were.
# System: Plasmodium berghei
# Assay: Screen against P. berghei liver stage (PbLuc), transformed with Luciferase, at 10uM
# Assay type: functional, HepG2
# Conditions: tested at 10 uM
row,Compound,INHIBITION
1,Cc1nnc(CN2CCC(c3nc4cc(Cl)ccc4o3)CC2)n1C,-0.275%
2,Cc1cc(C2CCCN2Cc2ccn(C)c(=O)c2)on1 (stereo unspecified),20.1%
3,CC1CN(C)CCN1C(=O)COc1cccc(Oc2ccccn2)c1 (stereo unspecified),61.2%
4,CCc1[nH]c2c(CNc3nc(C)cc(NC)n3)cc(C)cc2c1C,85.1%
5,O=C(c1ccc(O)cn1)N1CCOC(c2ccc(Cl)c(Cl)c2)C1 (stereo unspecified),-19.2%
6,CCn1cnnc1C1CCN(C(=O)c2ccc3ccccc3n2)CC1,26.4%
7,CC(C)=CCN1C(=O)[C@@H]2CC[C@H]1CN(C(=O)CCc1nnc(Cl)[nH]1)C2,-15.3%
8,Nc1cc2c(nn1)CCN(C(=O)CC1CCCC1)C2,2.26%
9,CC(=O)c1cccc(NC(=O)N(CC(F)F)C2CC2)c1,61.1%
10,CCc1nc(C(=O)N2CC(C(C)C)Nc3ccccc32)c[nH]1 (stereo unspecified),3.13%
11,CCc1noc(C2CCCCN2C(=O)c2cccs2)n1 (stereo unspecified),9.32%
12,CN(C)[C@@H]1CCN(c2ncccn2)[C@H]1Cc1ccncc1,26.8%
13,Cn1cc(C2CCCN2Cc2csc(Cc3ccccc3)n2)cn1 (stereo unspecified),35.9%
14,CC(C)C(C(=O)N1CCCN(Cc2nccn2C)CC1)N1CCCC1 (stereo unspecified),11.6%
15,Cn1ccnc1-c1cn(CCCc2csc(N)n2)nn1,17.5%
16,Cc1nc(N2CCOCC2)nc2c1CCN(Cc1nccn1C)CC2,38.5%
17,c1ccc(Cc2nnc(CN3CCOC(Cn4cccn4)C3)o2)cc1 (stereo unspecified),19.4%
18,CC(C)(C)n1nnnc1CN(Cc1ccccc1)Cc1ccccc1Cl,91.6%
19,Cn1nc(C(=O)N2CCOCC2)cc1C(=O)Nc1ccc(Cl)cc1Cl,-8.66%
20,c1cc(-c2cn3nccc3nc2C2CCCCC2)nc(N2CCCC2)n1,82.7%
21,COc1cccc(CNC(=O)c2cccnc2SC(C)C)c1,7.27%
22,COCC(C)NC(=O)CN1CCC(C)CC1 (stereo unspecified),18.4%
23,COc1ccc(CN(C)C2CCN(S(C)(=O)=O)CC2)c2cccnc12,30.5%
24,c1ccc(-c2noc(CCCN3CCCC3Cn3cccn3)n2)cc1 (stereo unspecified),45.7%

row,Compound,INHIBITION
1,O=C(NC1CC1)c1cn(C2CCN(c3cc(C4CC4)ncn3)CC2)nn1,39.3%
2,Cc1cc(C)n(-c2ccc(N3CCCSCC3)nc2)n1,25.8%
3,Cc1nccn1-c1ccc(C(C)Nc2cnn(C)c(=O)c2Cl)cc1 (stereo unspecified),52.6%
4,CC(C)c1nc2c(n1C)CCN(Cc1cccc(C(N)=O)c1)C2,34%
5,Cn1nnc2c(N3CC(C(=O)NCc4ccccc4F)C3)ncnc21,15.7%
6,COCC(NC(=O)c1ccco1)c1cccc(C(F)(F)F)c1 (stereo unspecified),-31.6%
7,CC(C)C(=O)N1CCCC1c1nc(N(C)C)ncc1-c1ccc(Cl)cc1 (stereo unspecified),26.7%
8,Cc1nc(C)n(CC2CCCN2Cc2ncc(C(C)(C)C)o2)n1 (stereo unspecified),63.5%
9,CS(=O)(=O)NC1CCN(C(=O)NCc2ccccn2)CC1,-27.9%
10,Fc1ccc2[nH]c3c(c2c1)CCN1C(c2ccccn2)N2CCC31CC2 (stereo unspecified),-23.4%
11,CCc1ccc2nc(-c3cnn(C)c3)cc(C(=O)N3CCCC3)c2c1,7.3%
12,NC(=O)C1=NC2=NS(=O)(=O)c3ccccc3N2N1Cc1ccc(Br)cc1,1.96%
13,COc1cc(Oc2ccc(C#N)cn2)ccc1CN1CCCC1,82.9%
14,Cc1ccc(NC2CCN(C(=O)C(C(C)C)n3cncn3)CC2)nn1 (stereo unspecified),31.2%
15,O=C(NCc1cn2c(n1)CN(Cc1ccncc1)CC2)C1CCC1,43.9%
16,CNC(=O)C1CN(C(=O)c2ccncc2)CCN(S(C)(=O)=O)C1 (stereo unspecified),7.7%
17,CC(C)COCC1CN(Cc2ccc3c(c2)OCO3)Cc2ncn(C)c21 (stereo unspecified),55.1%
18,O=C(CCc1ccc2c(c1)OCO2)N1CCCCC1Cn1cccn1 (stereo unspecified),-0.219%
19,CCc1ncc(C(=O)N(CC)CCOC)cn1,29.2%
20,Cc1nc(NCc2noc(C3CCCO3)n2)c2ccsc2n1 (stereo unspecified),73.2%
21,CC(C)CC1CC(=O)Nc2c1cnn2Cc1ccco1 (stereo unspecified),50.2%
22,CCSc1cc(C(=O)NCc2ccccc2O)ccn1,34.7%
23,Cc1noc(CS(=O)(=O)CC(=O)NC(C)c2ccccc2)n1 (stereo unspecified),31.2%
24,CN(C)C(=O)N1CCC2(CC1)CCN(c1ncccn1)C2,-26.1%

row,Compound,INHIBITION
1,CN(Cc1noc2c1CCCC2)C(=O)Nc1ccc2oc(=O)n(C)c2c1,36.4%
2,CC(=O)N1CCC(C(=O)NCCc2c[nH]c3cc(C)ccc23)CC1,11.9%
3,CC(C)Cc1nc(CN2CCc3onc(-c4cccc(F)c4)c3C2)no1,82.5%
4,CNC(=O)C1Cn2ccnc2C2(CCN(Cc3nccs3)CC2)O1 (stereo unspecified),55.5%
5,Cc1nc2n(n1)CC(Nc1nc(C(F)(F)F)nc3ccccc13)CC2 (stereo unspecified),-59.3%
6,O=C(Cc1noc(C(=O)NCCO)n1)Nc1cccc(C(F)(F)F)c1,25.2%
7,CC(C)C(=O)N1CCN(c2ncnc3cc4c(cc23)OCCO4)CC1,2.69%
8,COCc1nc2cc(NCc3nc(C)cs3)ccc2o1,-17.6%
9,COc1ccc(N2CCN(C(=O)COc3nccc(C)n3)CC2)cc1,36.8%
10,CN(C)C[C@H]1OC[C@@H]2CCN(S(=O)(=O)c3ccc(F)cc3)C[C@@H]21,42.7%
11,O=C(c1ccnnc1)N1C[C@H]2CN(Cc3cccc(F)c3)C(=O)[C@H]2C1,34.6%
12,Cc1nc(N2CCC3(CCCNC3=O)C2)nc2c1CCCC2 (stereo unspecified),47.5%
13,O=C(NCCO)Nc1cnc2cc(Cl)ccc2c1O,24.4%
14,CC(C)(NS(C)(=O)=O)c1nc(-c2ccc(F)c(F)c2)no1,-7.02%
15,COCCOCC(=O)Nc1cc(C)ccc1F,-18.9%
16,CCCSCC(=O)NCc1cccc(CN(C)CC)c1,39.8%
17,Cc1cnn(CC2CCCN2C(=O)c2cccc(F)c2F)c1 (stereo unspecified),-65.3%
18,OCC1N(Cc2ccco2)C2CCC1(O)CC2 (stereo unspecified),32.8%
19,O=C([C@@H]1CN(Cc2nccs2)C[C@H]2OCC[C@H]21)N1CCOCC1,14%
20,O=S(=O)(C1CC1)N1CCO[C@@H]2CN(Cc3cccs3)C[C@@H]2C1,-23.4%
21,CCc1cc(NCC(O)CN2CCCCC2)ncn1 (stereo unspecified),27.4%
22,c1cnc(N2CCCC3(CCN(Cc4ccsc4)C3)C2)nc1 (stereo unspecified),53.2%
23,CN(CC1COc2ccccc2O1)C(=O)NCCCn1cccn1 (stereo unspecified),-14.4%
